Experimental findings from the supplement of paper PMC12632987 are described below.

Sequences and labels used below:
B1: GBRAPL2_63_7400 (protein)
chain: SAAKKALEALLEHAILDLETAERLEKALEEETDEEKLYEALVEAILDLNPEATREQAEEIADLLIELAKQSEAALKAAVRALSTVPLEEALAFLRAAVAA
B2: GBRAPL2_63_7391 (protein)
chain: SLADKTAALLSRLGAVPLELAEAWEAAAAALTDVAAFAEAAAAAAAAINPRIDAERQAILEEAIRRALTEDDPLAVEIVSAIINNEPDEEIRALWKKLLA
B3: GBRAPL2_63_7398 (protein)
chain: MLAKKVLEALLENAILPLDLAEELEKALETLKTEEELRETLVKAILELNPELTEEEAEEIVDLLIELAKKSEELLKEGVRALSTLDNETAKEYLKKLVAE
B4: GBRAPL2_63_7403 (protein)
chain: SEVEKVLKAILEYATLDLDTAERIDKALESNLSEEELFEVLVETIKDINPELTDEEAEKIAELLIELAKQSEEKLKEAVRKLQTMENEEFIAYLEELVKE
B5: GBRAPL2_63_7405 (protein)
chain: MTAKKVLEALLRHAILPLDTAERLDEALENEEDEEKLRETLVEAILDIRPELTPEEAEYVAEKLLALAEQSEERLAEAVRALTTLSKEEFLARLDELVAE
B6: GBRAPL2_63_7395 (protein)
chain: SAAARVLRALLEHAIVDLETAERIEEALATEKSAEALRETLVAALLDMIPELTEEEARELAAALEALARRSPELLREALRALQTLSLEEARARLAALLAA
B7: GBRAPL2_54_7390 (protein)
chain: LVEVELILIVSGELPEEEIERIEELLKEKTEELLKKHSDKIEKILRFEREREDGVVLISVELLVKEEYKEEVIDELIKIAEEIREESGVEIKSVIAESSD
B8: GBRAPL2_63_7404 (protein)
chain: SSAEKVLKTLLEYATLDLDTAERLEEALESNASEEELREALVEAIKDIRPDLTEEEAERVADLLIELAKQSEELLKEAVRDLDTLENDEFLKRLEELVAA
B9: GBRAPL2_63_7399 (protein)
chain: SAAKKALEALLEHAILDLDTAERLDKALENEKDEEKLRKALVEAILDINPEATEEEAERMADLLLELAKKSEAALKEAVRALSTMDLPEALAFLEALVAA
B10: GBRAPL2_63_7402 (protein)
chain: SAVERVLRTLLEHAVLDLDTAERLEKALESNLSDEELFKTLVEAIKDINPELTEEEAERVARLLIALAEQSEALLVEAVRQLSTLENEEFLALLEALVAA
B11: GBRAPL2_63_7401 (protein)
chain: SSVEKVLKTLLEYAVLDLDTAEKIDKALENNESDEELFKTLVEAIKDIRPDLTEEEAEEIAKLLIELAKKSEELLKEAVRKLDTMENEEFIKYLKELVEK
B12: GBRAPL2_63_7393 (protein)
chain: STWARVLRLILEHATIDLETAERLEAALESNASDEELFATLVEALQDIRPELTPEQARDIAAKLARLAERSEALAAEAVRRLDTMSLEEFLAHLDALVAA
B13: GBRAPL2_63_7397 (protein)
chain: MTAKKVLEIILREAILDLETAEKLEEALKNEKTEEALREALVEAILDMRPDLTEEEAEEIVDLLLELQKKSEELAREGVRALSTLDNEEALAYLKELVAK
B14: GBRAPL2_63_7392 (protein)
chain: SLLDKVLKLLSRLGPVPLDLAERFEELAEELSDEEELAKAIAEAVQEDNPHIDEERRKILEEAILKALTEDSEIAIKIASAIINGAPMEEIEKLLEELKK
B15: GBRAPL2_63_7394 (protein)
chain: SAARKVLEALLEHAIIDLETAERLEKALEEAKSEEELRKTLVEALLDMIPELTEEEAEELADMLIELAKKSEELLKEAILALQTLSKEEALAKLKALVAE
B16: GBRAPL2_63_7396 (protein)
chain: MIAKKVLEILLREAILDLETAEELEKALEEEKTEEELRKALVKAILDLNPDLTEEEAEEIVELLLELAKKSEELARKAVRALSTLDNEEAFAFIKKLVAE

GABARAPL2, P60520, sequence (P60520 whole entry, the tested form may be a part): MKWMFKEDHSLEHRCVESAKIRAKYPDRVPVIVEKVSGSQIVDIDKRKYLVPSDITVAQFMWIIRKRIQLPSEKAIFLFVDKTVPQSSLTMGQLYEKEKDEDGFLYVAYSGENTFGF

In this experiment the target is GABARAPL2, P60520. Briefly: median log2 fold change of GCK-ALFA target abundance (FLAG IP / Myc IP barcode read proportion) (log2 ratio); each designed protein is fused to an ALFA-tag nanobody in HEK293 cells to bring the named protein to FLAG-tagged glucokinase (GCK); Myc marks an untargeted standard; higher = target protein stabilised (more abundant). The note with it: target protein: 3xFLAG-MCP-GCK-ALFA reporter; HEK293 landing pad (RPLP). In a few lines:
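An ALFA-nanobody-fused binder library was recombined into HEK293 landing-pad cells and induced with 2 μg mL^−1 doxycycline. Cells were transfected with a plasmid expressing a FLAG-tagged target and a Myc-tagged standard. After 48 h, lysates underwent anti-FLAG and anti-Myc immunoprecipitation, and circular RNA barcodes were reverse transcribed, amplified and sequenced. Target abundance is the per-binder median log2 ratio of FLAG to Myc barcode read proportions. Barcodes needed ≥10^−7 proportion in both replicates, binders ≥3 barcodes per replicate, and a 10^−6 pseudocount was added; the two replicates were pooled.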
Consider B1, for which the “median log2 fold change” value is -0.0605.
Consider B2, for which the “median log2 fold change” value stood at 0.206.
Consider B3, for which the “median log2 fold change” value was 0.0619.
To B4 belongs -0.012; to B5, -0.247; to B6, 0.00583.
For B7 the value was -0.0228; for B8, 0.0151; for B9, -0.0717.
For B10 the value was 0.0388.
Consider B11, for which the “median log2 fold change” value is 0.131.
To B12 belongs 0.216; to B13, 0.0233.
For the molecule B14, the “median log2 fold change” value stood at 0.0699.
As for B15, the “median log2 fold change” value was determined as 0.071.
To B16 belongs 0.0814.
